Common to all, as to parameters: species or system human, MV4-11 + K-562 + COLO205 + SK-N-BE2 + OVCAR-8
Assay [1] concerns PRKCZ. The following applies: read-out: apparent Kd; compound concentrations: 100 nM and 1000 nM (sheet 'Samples'), CATDS: 1.7514325716089001E-2; n = 1.
The test system of assay [2] is NEK2. Conditions: read-out: apparent Kd; compound concentrations:100 nM and 1000 nM (sheet 'Samples'); n = 1.
Assay [3] has as its system PKMYT1. Conditions: read-out: apparent Kd; compound concentrations:100 nM and 1000 nM (sheet 'Samples'); n = 1.
The subject of assay [4] is RAF1. The following applies: read-out: apparent Kd; compound concentrations: 100 nM and 1000 nM (sheet 'Samples'), CATDS: 0.155550656381887; n = 1.
The test system of assay [5] is RPS6KB1. The following applies: read-out: apparent Kd; compound concentrations: 100 nM and 1000 nM (sheet 'Samples'), CATDS: 7.08215510279748E-2; n = 1.
Assay [6] has as its system MAP3K5. The following applies: read-out: apparent Kd; compound concentrations: 100 nM and 1000 nM (sheet 'Samples'), CATDS: 5.5720140806326597E-2; n = 1.
The subject of assay [7] is NEK9. The following applies: read-out: apparent Kd; compound concentrations: 100 nM and 1000 nM (sheet 'Samples'), CATDS: 2.1458730065113701E-2; n = 1.
Assay [8] has as its system PI4KB. Conditions: read-out: apparent Kd; compound concentrations: 100 nM and 1000 nM (sheet 'Samples'), CATDS: 0.18067625739165599; n = 1.
Assay [9] relates to MAPK3. Conditions: read-out: apparent Kd; compound concentrations:100 nM and 1000 nM (sheet 'Samples'); n = 1.
Assay [10] deals with PIK3C2B. The following applies: read-out: apparent Kd; compound concentrations: 100 nM and 1000 nM (sheet 'Samples'), CATDS: 3.01337612448444E-2; n = 1.
Assay [11] concerns MAP2K3. The following applies: read-out: apparent Kd; compound concentrations:100 nM and 1000 nM (sheet 'Samples'); n = 1.
For assay [12], the system named is PIK3CB. The following applies: read-out: apparent Kd; compound concentrations:100 nM and 1000 nM (sheet 'Samples'); n = 1.
Assay [13] deals with SLC25A5. Conditions: read-out: apparent Kd; compound concentrations:100 nM and 1000 nM (sheet 'Samples'); n = 1.
Assay [14] concerns FES. The following applies: read-out: apparent Kd; compound concentrations: 100 nM and 1000 nM (sheet 'Samples'), CATDS: 3.8230279183827799E-2; n = 1.
In assay [15] the test system is CLK3. Conditions: read-out: apparent Kd; compound concentrations: 100 nM and 1000 nM (sheet 'Samples'), CATDS: 1.8485003347971998E-2; n = 1.
In assay [16] the test system is NTRK1. The following applies: read-out: apparent Kd; compound concentrations: 100 nM and 1000 nM (sheet 'Samples'), CATDS: 1.31353956305182E-2; n = 1.
Assay [17] concerns RPS6KA1. The following applies: read-out: apparent Kd; compound concentrations: 100 nM and 1000 nM (sheet 'Samples'), CATDS: 1.0541415060752299E-2; n = 1.
Assay [18] deals with HSP90AA1. Conditions: read-out: apparent Kd; compound concentrations: 100 nM and 1000 nM (sheet 'Samples'), CATDS: 6.9109754816413196E-2; n = 1.
In assay [19] the test system is HSPE1. The following applies: read-out: apparent Kd; compound concentrations: 100 nM and 1000 nM (sheet 'Samples'), CATDS: 0.293798637885134; n = 1.
Assay [20] deals with NME2;NME2P1. The following applies: read-out: apparent Kd; compound concentrations: 100 nM and 1000 nM (sheet 'Samples'), CATDS: 6.5363052061215496E-2; n = 1.

In the case of `Cl.Cl.Cl.c1ccc(Oc2ccc(Nc3ccnc4cc(-c5ccc(CN6CCNCC6)o5)ccc34)cc2)nc1.c1ccc(Oc2ccc(Nc3ccnc4cc(-c5ccc(CN6CCNCC6)o5)ccc34)cc2)nc1` [GW567142A], the potency estimated from few doses in assay [1] is 1820 nM.
With `CCN(CC)CCOc1ccc(Nc2ncc3cc(-c4c(Cl)cccc4Cl)c(=O)n(C)c3n2)cc1` [SB-601273], the values for the potency estimated from few doses in assay [2] and in assay [3] were 1780 nM and 1030 nM, respectively.
Consider `CCc1nc(-c2cccc(N(C)S(=O)(=O)c3ccccc3)c2)c(-c2ccnc(Nc3ccc(N4CCN(C(C)=O)CC4)nc3)n2)s1` [GSK1645895A], for which the potency estimated from few doses in assay [4] was 1420 nM.
For `O=C1N=C(NCCc2ccccc2F)S/C1=C\c1ccc2ncccc2c1` [RO4498483-000], the potency estimated from few doses in [5] is 1720 nM.
Regarding `CNC1=NC(=O)/C(=C/c2ccc3ncccc3c2)S1` [RO4595949-000], the potency estimated from few doses in [6] was 1240 nM.
As for `CC(C)c1nc(-c2cccc(NS(=O)(=O)c3c(F)cccc3F)c2F)c(-c2ccnc(Nc3ccc(N4CCOCC4)nc3)n2)s1` [GSK2008607A], the potency estimated from few doses in [7] is 1100 nM.
Consider `CS(=O)(=O)c1ccc(-c2cnc(N)c(C(=O)Nc3ccccc3)n2)cc1` [VE-821], for which, in [8], the potency estimated from few doses was 812 nM.
As for `N#Cc1cccc(Nc2nccc(-c3cnn4ncccc34)n2)c1` [GW778894X], the potency estimated from few doses in assay [9] was 975 nM.
For the compound `O=S(=O)(CCOCc1ccc(-c2ccc3ncnc(Nc4ccc(OCc5cccc(F)c5)c(Cl)c4)c3c2)o1)c1ccccc1` [GW615311X], the potency estimated from few doses in [10] is 1160 nM.
Turning to `Nc1nc(N)c2nc(-c3ccccc3)[nH]c2n1` [SKF-12778], the figures for the potency estimated from few doses in assay [11], in assay [12] and in [13] were 2020 nM, 790 nM and 1960 nM, respectively.
With `CN1CCN(Cc2ccc(NC(=O)Nc3ccc(N(C)c4ccnc(Nc5ccc(CS(C)(=O)=O)cc5)n4)cc3)cc2)CC1.Cl` [GW827654A], the potency estimated from few doses in assay [14] is 1230 nM.
Consider `CNC(=O)c1ccccc1Nc1nc(Nc2cccc(CS(C)(=O)=O)c2)ncc1C.O=CO` [GSK1520489A], for which the potency estimated from few doses in assay [15] was 167 nM; in assay [16] it was 438 nM; in [17] it was 1010 nM.
For `Cc1[nH]nc2c1N=C(c1ccccc1Cl)c1cc([N+](=O)[O-])ccc1N2` [RO0274406-000], the potency estimated from few doses in assay [18] is 1380 nM; in [19], 60.7 nM; in assay [20], 1680 nM.

These data come from article PMC11062922 (Nature Chemical Biology, 2023).
